# Article PMC4336329 (PLoS ONE, 2015)
# Out of some 310,000 compounds screened, about 14,000 (4.5%) showed an effect of 50% or more. Effects have a minus sign here. The sample holds strong results, similar compounds and a random draw of the others, so the mix is not that of the screen.
# Target: human ether-à-go-go-related gene (hERG) potassium channel (human, UniProt Q12809)
# Test: primary screen, population patch clamp on CHO cells stably expressing hERG; higher = less effect of the substance
# 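Note: peak tail current of the secondary pulse compared with the same well before compound.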
# Chain of human ether-à-go-go-related gene (hERG) potassium channel (Q12809 whole entry, looked up): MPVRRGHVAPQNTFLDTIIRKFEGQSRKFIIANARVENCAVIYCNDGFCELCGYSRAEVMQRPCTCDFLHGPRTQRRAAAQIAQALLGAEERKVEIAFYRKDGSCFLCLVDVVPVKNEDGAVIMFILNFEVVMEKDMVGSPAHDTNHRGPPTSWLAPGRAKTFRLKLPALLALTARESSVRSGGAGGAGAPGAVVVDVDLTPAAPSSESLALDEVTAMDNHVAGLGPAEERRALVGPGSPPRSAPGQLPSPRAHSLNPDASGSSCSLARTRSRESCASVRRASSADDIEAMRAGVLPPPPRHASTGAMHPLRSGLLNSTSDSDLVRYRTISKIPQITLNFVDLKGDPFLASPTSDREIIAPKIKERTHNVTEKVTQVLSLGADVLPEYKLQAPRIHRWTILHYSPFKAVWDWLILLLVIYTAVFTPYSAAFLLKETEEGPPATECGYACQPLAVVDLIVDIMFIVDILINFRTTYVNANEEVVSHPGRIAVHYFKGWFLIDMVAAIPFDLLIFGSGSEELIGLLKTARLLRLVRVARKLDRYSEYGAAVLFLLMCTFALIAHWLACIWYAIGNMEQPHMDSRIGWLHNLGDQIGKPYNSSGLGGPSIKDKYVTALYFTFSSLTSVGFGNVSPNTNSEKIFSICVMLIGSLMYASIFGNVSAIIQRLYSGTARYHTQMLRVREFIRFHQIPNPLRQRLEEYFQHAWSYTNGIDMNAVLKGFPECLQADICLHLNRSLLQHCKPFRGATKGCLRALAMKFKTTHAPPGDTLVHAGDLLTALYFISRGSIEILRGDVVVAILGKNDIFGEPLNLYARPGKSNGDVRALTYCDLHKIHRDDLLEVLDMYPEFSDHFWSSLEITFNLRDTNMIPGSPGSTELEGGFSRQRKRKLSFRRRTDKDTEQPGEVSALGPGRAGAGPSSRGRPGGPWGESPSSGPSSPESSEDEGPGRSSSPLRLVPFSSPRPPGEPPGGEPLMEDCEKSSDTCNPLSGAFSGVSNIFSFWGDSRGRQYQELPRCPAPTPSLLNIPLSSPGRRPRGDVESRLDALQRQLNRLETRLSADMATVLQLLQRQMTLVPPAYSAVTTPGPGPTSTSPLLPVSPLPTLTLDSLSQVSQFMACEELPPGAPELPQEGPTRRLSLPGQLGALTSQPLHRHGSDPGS
row,Structure (SMILES),"hERG current change (%, negative = inhibition) at 10uM"
1,O=C(Nc1ccnn1C1CCN(C2CCC2)CC1)c1ccccc1Cl,-63.6%
2,Cc1ccc(-n2ncc3c2CCCC3NC(=O)CSc2ccccn2)cc1C (stereo not drawn),-17.2%
3,CCCOc1ccc(-c2c(C(=O)N/N=C/c3ccccc3OCC)nnn2-c2nonc2N)cc1,22.7%
4,CCc1noc(C)c1C(=O)Nc1ccc(C)c(S(=O)(=O)N2CCCCCC2)c1,-45.6%
5,CC1CCCN(CCCNC(=O)c2cn(C)c3ccc(S(=O)(=O)N(C)C4CCCCC4)cc3c2=O)C1 (stereo not drawn),-71.4%
6,CC(C)OC(=O)CCc1nc2ccccc2[nH]c1=O,10.1%
7,COc1ccc(C(=O)N2CCN(c3ccc(NC(=O)c4cccnc4)cc3)CC2)cc1,-53.7%
8,Cc1ccc(CNC(=O)CNC(=S)N(Cc2ccccc2)Cc2cccnc2)cc1,-19.8%
9,Br.Cc1ccc(C(=O)Cn2c(=N)n(N)c3ccccc32)cc1,-14.7%
10,CC(CCc1ccccc1)NC(C)C(O)c1ccc(O)cc1.Cl (stereo not drawn),-65.3%
11,CN(C)Cc1ccccc1Sc1ccc(O)cc1O.O.O=C(O)/C=C\C(=O)O,-3.84%
12,Cc1nnc(SCC(=O)NCc2cccs2)n1-c1ccccc1,1.68%
13,COc1ccccc1N1CCN(C(=O)CSc2nnc3c4ccccc4nc(Cc4ccccc4)n23)CC1,-4.18%
14,CC[n+]1c(/C=C/C=C/N(C(C)=O)c2ccccc2)sc2cc(OC)ccc21.[I-],-32.8%
15,N=c1c(C(=O)NC2CCCC2)cc2c(=O)n3ccccc3nc2n1C1CCCCC1,-79%
16,CC(NC(=O)Cn1cc(C(=O)C2CC2)c2ccccc21)c1ccccc1 (stereo not drawn),4.74%
17,Cc1ccc(-c2nnc(N3CCCCC3)c3ccccc23)cc1S(=O)(=O)NCC1CCCO1 (stereo not drawn),-16%
18,CCOc1ccc(OCC(=O)NCCc2nc3ccccc3[nH]2)cc1,-34.6%
19,Cc1ccc(NC(=O)O/N=C/c2cccc([N+](=O)[O-])c2)cc1,-15.8%
20,CCN(Cc1ccncc1)C(=O)c1ccc(C)o1,-0.494%
21,Cc1nn2c(NCCN3CCOCC3)c3c(nc2c1-c1ccccc1)CCCC3,-76.5%
22,CCCC(=O)Nc1cccc(NC(=O)c2ccc3c(c2)OCCO3)c1,5.87%

row,Structure (SMILES),"hERG current change (%, negative = inhibition) at 10uM"
1,COc1cc2c(cc1OC)CN(C(=S)Nc1ccc(OC(F)F)cc1)CC2,-38.8%
2,CNC(=O)CCCN1C(=O)c2ccccc2Sc2ncccc21,23.9%
3,O=C(O)CCNc1nc(C(F)(F)F)nc2ccccc12,18.2%
4,COc1ccc(S(=O)(=O)N2CCOCC2)cc1NC(=O)COc1ccccc1OC,22.3%
5,CC1(NC(=S)Nc2ccccc2)CCS(=O)(=O)C1 (stereo not drawn),13.8%
6,O=C(O)CNC(=S)N(Cc1ccccc1F)C1CCCCC1,0.581%
7,Cc1ccc(OC(=O)c2ccc(S(=O)(=O)N(C)C)cc2)c(-n2nc3ccccc3n2)c1,3.83%
8,CC(C)CCN1CCN(Cc2c(F)cccc2Cl)CC1CCO (stereo not drawn),-21.6%
9,OCCCNc1cc(-c2ccnc(Nc3cccc(Cl)c3)n2)ccn1,-30.3%
10,CC(C(=O)Nc1ccc(Cl)cc1Cl)N1CC=C(c2ccccc2)CC1 (stereo not drawn),-28.1%
11,Cn1c(CC(=O)Nc2ccccc2F)nnc1SCC(=O)Nc1nccs1,18.6%
12,COc1ccc(-c2cc(C(F)(F)F)c(C#N)c(SCC(=O)Nc3nc(C)co3)n2)cc1,1.46%
13,O=C1CN(C(=O)c2ccccc2)C(c2ccccc2)c2cc(F)ccc2N1 (stereo not drawn),-75.1%
14,CC1(C)Oc2ccc3ccc(=O)oc3c2/C(=C/NCCO)C1=O,5.11%
15,COCCOC(=O)C1=C(C)NC2=C(C(=O)CCC2)C1c1ccc2c(c1)OCO2 (stereo not drawn),-49.6%
16,COc1cccc(N2CC(C(=O)Nc3nnc(SCC(=O)N4CCOCC4)s3)CC2=O)c1 (stereo not drawn),18.1%
17,Cc1onc(-c2ccccc2)c1C(=O)NNC(=S)NC(=O)/C=C/c1ccccc1,16.2%
18,Cl.Oc1ccc(Nc2ncnc3c2oc2ccccc23)cc1,-4.8%
19,O=C(Nc1nnc(SCc2ccc(F)cc2)s1)c1cccnc1Cl,2.48%
20,O=C(c1cccc(Br)c1)N1CCN(C(=O)N2CCOCC2)CC1,10.4%
21,CCOc1ccc(NC(=O)C2C3C=CC4(O3)C2C(=O)N(Cc2cccnc2)C4C(=O)NC2CCCCC2)cc1 (stereo not drawn),16%
22,COc1ccccc1CNC(=O)C(=O)c1cn(CC(=O)N2CCCC2)c2ccccc12,15.1%

row,Structure (SMILES),"hERG current change (%, negative = inhibition) at 10uM"
1,O=C(c1cccc(COc2cccc3ccccc23)c1)N1CCCC1,-4.59%
2,O=C(CN(C(=O)c1csnn1)c1cccc(F)c1)NCc1ccc2c(c1)OCO2,-7.22%
3,CCN(Cc1ccccc1)C(=O)CN1C(=O)NC(CC)(c2ccc(F)cc2)C1=O (stereo not drawn),-7.55%
4,Cc1[nH]n(-c2ccccc2)c(=O)c1C=NCc1ccncc1,-58.1%
5,Cl.O=C1CSC(c2ccc([N+](=O)[O-])cc2)N1CCN1CCCCC1 (stereo not drawn),-94.9%
6,CCn1c(SCC(=O)N2CCc3ccccc32)nnc1-c1ccncc1,-7.04%
7,CC1(c2nnc(Cc3ccccc3)o2)CC(c2ccccc2F)=NO1 (stereo not drawn),-12.6%
8,CC(C)SCC(=O)Nc1ncc2c(n1)-c1ccccc1CC2,7.72%
9,CCS(=O)(=O)N1CCC(C(=O)OCC(=O)c2ccc(Br)cc2)CC1,3.45%
10,O=C(c1ccco1)N1CCN(C(=O)c2cc3ccccc3oc2=O)CC1,-13.2%
11,CCOC(=O)N1CCN(c2nnc(-c3ccccc3)c3ccccc23)CC1,-22%
12,O=C(C1=C[C@@H](C2CC2)C[C@@H](OCCCCO)O1)N1CCN(Cc2ccc3c(c2)OCO3)CC1,-11.1%
13,CC(=O)Nc1ccc(NS(=O)(=O)c2ccc(-c3cnc(C4CC4)o3)cc2)cc1,3.37%
14,CCC(=O)NC(C)c1nc2ccccc2n1C (stereo not drawn),1.29%
15,CCOC(=O)c1cccc(NC(=O)C2CCCO2)c1 (stereo not drawn),4.7%
16,CCn1c(SCc2ccc(F)cc2)nnc1C1CCN(S(=O)(=O)c2ccc(OC)cc2)CC1,-64.3%
17,C=CCC(O)(CCN1CCCCC1)c1ccccc1.Cl (stereo not drawn),-10.8%
18,CCc1cc2c3c(c1)C1(C(=O)N3C(C)(C)CC2C)C(C#N)=C(N)N2C(=C1C#N)Nc1ccccc12 (stereo not drawn),-1.49%
19,CCCCC(=O)Nc1ccc2c(c1)nc(CCNC(=O)c1ccco1)n2C,-11.1%
20,COc1ccc(-c2cc(C(=O)N/N=C(\C)c3cccnc3)c3ccccc3n2)cc1,8.87%
21,COc1ccc(CNc2ncc(-c3ccccc3)n2C)cc1,-32.6%
22,Cc1ccc(Nc2nc(-c3ccc(F)cc3)cs2)nc1,17.1%

row,Structure (SMILES),"hERG current change (%, negative = inhibition) at 10uM"
1,CCOC(=O)N1CCC(NC(=O)c2cccs2)CC1,6.2%
2,CC(=O)c1ccc(N(CC(=O)NC2CCCCC2)C(=O)CNC(=O)c2ccco2)cc1,-7.74%
3,O=C(COc1ccccc1)N1CCN(C2CC3CCC2C3)CC1 (stereo not drawn),7.39%
4,CCOc1ccc(/C=C2/Sc3ccc(C(=O)N4CCOCC4)cc3N(C)C2=O)cc1OC,-18.5%
5,CN(Cc1ccc(F)cc1)C(=O)c1cc(COc2ccc(-n3cncn3)cc2)on1,-78.3%
6,Cc1ccc(-n2c(C)nnc2SCC(=O)N(C)C2CCS(=O)(=O)C2)cc1 (stereo not drawn),12.9%
7,CSc1ccc(CN2CCC(CO)(CCOc3ccccc3)CC2)cc1,-78.4%
8,CC(=O)N1CCc2cc(Br)cc(S(=O)(=O)N3CCN(c4ccccn4)CC3)c21,10.7%
9,COc1ccc(C=O)cc1OS(=O)(=O)c1ccccc1[N+](=O)[O-],-3.35%
10,COc1ccc(/C=N/n2cnc3c([nH]c4ccc(C)cc43)c2=O)cc1CN1CCCC1,-63.2%
11,O=C(CN1CCN(Cc2ccc(Cl)cc2)C1=O)NCCCN1CCN(c2ccc(F)cc2)CC1,-81%
12,CC(=O)N1CCN(S(=O)(=O)c2cccc(C(=O)Nc3nccs3)c2)CC1,3.42%
13,COc1ccc(/C=N/NC(C)(C)C)c(OC)c1.Cl,12.3%
14,COc1cccc(C(=O)Nc2cccc(NC(=O)c3ccccc3Cl)c2)c1,-52%
15,Cc1ccc(CCNC(=O)CNC(=S)N(Cc2ccccc2)Cc2cccnc2)cc1,-55%
16,COc1cccc(NC(=O)CCCOc2cc(=O)n(C)c3ccccc23)c1,12.6%
17,CN(C)CCO/N=C(\c1ccc(Br)cc1)c1cccnc1.O=C(O)C(=O)O,-63.5%
18,CCOC(=O)N1CCN(C(=O)/C(=C\c2cccs2)NC(=O)c2cccs2)CC1,-71.8%
19,Cc1ccc(-c2nc(-c3cccnc3)sc2CC(=O)O)cc1,11%
20,O=C(Nc1ccc([N+](=O)[O-])cc1)C1(c2ccccc2)CCOCC1,-69.1%
21,CC(=O)N1CCN(C(=S)c2ccc([N+](=O)[O-])cc2)CC1,-3.4%
